In the library only some 10% were active in any assay of this set; here they are far more common.
LMNA splice mod = qHTS Assay for Modulators of Lamin A Splicing; HeLa LMNA splicing GFP/RFP minigene ratio, 48 h; Potency, µM (highest dose often 46.1 µM), for inactives: top-dose ratio change, negative = inhibition, usual class: inhibitors; actives 0.01% (n = 200,000); AID 1487, 2009; active means well fitted inhibition curve with a large enough effect in the signal ratio, with a control signal flat, not every such curve was filed as active; inconclusive means small, poorly fitted or top-dose-only effect, or effect the other way, or a change in a side signal; the % refers to the signal ratio; further: potency means the concentration at half of the fitted maximal effect
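Read-out is the ratio of GFP to DsRed2 object intensity, acquired by 488 nm laser-scanning cytometry on HeLa lamin A-EGFP minigene reporter cells. Compound incubation 48 hrs at 37 °C in Opti-MEM with 2% FBS; DMSO 0.5% final.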
HPGD inh = qHTS Assay for Inhibitors of HPGD (15-Hydroxyprostaglandin Dehydrogenase) | Potency, µM, inactives show at the highest dose activity change, negative = inhibition, most hits filed as inhibitors | purified HPGD, NADH fluorescence kinetic, PGE2 substrate | 15-hydroxyprostaglandin dehydrogenase [NAD(+)] (Homo sapiens), P15428 | actives 4.3% (n = 150,000) | AID 894, 2007; further: potency means the concentration at half of the fitted maximal effect
Target sequence (P15428 whole entry, looked up): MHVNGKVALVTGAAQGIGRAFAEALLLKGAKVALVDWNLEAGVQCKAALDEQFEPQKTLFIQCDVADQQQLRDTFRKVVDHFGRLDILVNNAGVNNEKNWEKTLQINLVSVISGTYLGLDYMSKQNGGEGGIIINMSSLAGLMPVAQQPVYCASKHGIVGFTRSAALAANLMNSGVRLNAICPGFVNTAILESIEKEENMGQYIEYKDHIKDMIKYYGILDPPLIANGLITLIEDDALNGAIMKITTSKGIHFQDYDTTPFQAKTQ
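NADH formation kinetics: reaction with 30 uM PGE2 and 1 mM NAD+ (final), 20 nM enzyme, Tris-HCl pH 8 with Tween 20, after 15 min compound preincubation at room temperature. Fluorescence change, last versus first of five reads.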
IMPase inh = qHTS Assay for Identifying the Cell-Membrane Permeable IMPase Inhibitors | 120,000 tested, under 10 active | inhibition (IP1 accumulation), % at 46.1 µM | CHO-M1 cells, IP1 accumulation, HTRF TR-FRET ratio | AID 901, 2007; active means well fitted curve in the direction sought with a large enough effect in the signal ratio, not every such curve was filed as active; inconclusive means small, poorly fitted or top-dose-only effect, or a change in a side signal; inactive means no such curve, though single readings can be large or run the other way; the % refers to the signal ratio;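 further: cells stimulated with carbachol in lithium chloride buffer; plate controls were DMSO basal wells for no effect and reference inhibitor wells for full effect; higher means more IMPase inhibition seen as more IP1 and lower FRET ratio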
Target sequence (P97697 whole entry, looked up): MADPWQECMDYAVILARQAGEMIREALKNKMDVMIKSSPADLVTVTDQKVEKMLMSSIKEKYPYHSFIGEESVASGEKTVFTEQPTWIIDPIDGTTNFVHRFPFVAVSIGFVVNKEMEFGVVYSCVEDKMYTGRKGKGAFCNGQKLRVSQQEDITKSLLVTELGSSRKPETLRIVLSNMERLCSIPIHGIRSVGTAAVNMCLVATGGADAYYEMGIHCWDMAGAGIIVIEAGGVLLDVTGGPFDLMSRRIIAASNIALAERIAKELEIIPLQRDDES
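Seeded CHO-M1 cells were dosed with compound at up to 46 uM, stimulated with carbachol for 30 min, then lysed in IP-One detection reagents. Higher IP1 lowers the TR-FRET signal.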
ALDH1A1 block = qHTS Assay for Inhibitors of Aldehyde Dehydrogenase 1 (ALDH1A1); Aldehyde dehydrogenase 1A1 (Homo sapiens), P00352; Purified ALDH1A1, NADH fluorescence, propionaldehyde substrate; Potency, µM (doses to about 75.3 µM), for the others: top-dose activity, negative = inhibition, most hits filed as inhibitors; actives 7.3% (n = 220,000);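 further: potency means the concentration at half of the fitted maximal effect; plate controls were no enzyme wells and a reference inhibitor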
Luc counter = Counterscreen for Luciferase (Kinase-Glo TM) Inhibition; Kinase-Glo luciferase, ATP luminescence, 8 min; actives 0.28% (n = 200,000); Potency, µM (doses to about 38.3 µM), without a hit: at the top dose activity change, negative = inhibition, usual class: inhibitors; Luciferin 4-monooxygenase (Photuris pensylvanica), Q27757; active means well fitted inhibition curve with a large enough effect; inconclusive means small, poorly fitted or top-dose-only effect; further: potency means the concentration at half of the fitted maximal effect; nearly all actives have a fitted effect of over 60% in size
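Compound is pinned into ATP-containing buffer (10 uM ATP, imidazole pH 7.2, 7 mM MgCl2). Kinase-Glo luciferase reagent is then added. Light output is recorded following an 8-min room-temperature incubation.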
PNC inhibitor = High Content Assay for Compounds that inhibit the Assembly of the Perinucleolar Compartment; PC3M PTB-GFP, PNC prevalence imaging, 16 h; active compounds read low; activity change (PNC), negative = inhibition, % at 10 µM; actives 3.1% (n = 140,000); AID 2417, 2010;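 active means readout at or below -70, meaning at least 70% loss of cells showing the perinucleolar compartment, a nuclear body marking cancer cells; inconclusive means readout between -30 and a set limit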;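 further: plate controls were DMSO wells for no effect and camptothecin positive control wells for full effect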
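Read-out is percentage of cells bearing a perinucleolar compartment, from automated 20x imaging of fixed, Hoechst-stained PC3M PTB-GFP cells. Cells were seeded 4 h, then exposed 16 h to compound (23 nl of library stock) in duplicate plates.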
* = called active by the depositor; ? = inconclusive; nt = not tested or not shown; [ ] = remark or other dose. Unless noted, the call rests on the fitted dose curve; in most records, active means well fitted inhibition curve with a large enough effect (not every such curve was filed as active); inconclusive means small, poorly fitted or top-dose-only effect, or another doubt; inactive means no such curve, though single readings can be large or run the other way. Unless noted, on the % scale 0 is the no-effect control and ±100 the full control effect.

SMILES	LMNA splice mod	HPGD inh	IMPase inh	ALDH1A1 block	Luc counter	PNC inhibitor
CCOC(=O)C1(C)C=C(Nc2ccc(C(N)=O)cc2)C(=O)N1c1ccccc1 (centres undefined)	nt	nt	-3	nt	nt	nt
C[C@H]1Cc2c(COc3ccccc3)nc3c(c2CO1)CN(S(=O)(=O)c1ccc(C#N)cc1)CC3	16%[9.22 µM]	-2%	nt	6%[13.5 µM]	-6%[7.66 µM]	nt
O=C(O)c1c[nH]c2cc(OCc3ccccc3)ccc2c1=O	nt	?	nt	?	-8%[7.66 µM]	nt
CC1=C(C(=O)N(C)C)C(c2ccc(Cl)c(Cl)c2)NC(=O)N1 (centres undefined)	5%	-11%	12	-3%	-1%	?
COc1ccc(C(=O)Nc2nc(-c3ccc(Br)cc3)ns2)cc1	-4%[46 µM]	nt	nt	nt	nt	nt
C=CCn1c(O)c(N=NC(=O)CNC(=O)c2ccco2)c2ccccc21	?	-12%	nt	?	0%	19
Cc1nc(N2CCCC2)c2c(C(=O)Nc3cccc(Cl)c3C)c(C)oc2n1	-10%[46 µM]	nt	nt	nt	nt	nt
CCOC(=O)CCN1C(=O)[C@H]2[C@H]3[C@H](O)[C@H](O)C/C(=N/NC(=O)OCc4ccc(OC)cc4)[C@@H]3CC[C@@H]2C1=O	nt	nt	nt	-10%[13.5 µM]	nt	nt
Cc1ccc(C)c(CNC(=O)c2sc3ncnc(N(C)C4CCCCC4)c3c2C)c1	-5%[46 µM]	nt	nt	nt	nt	nt
Fc1ccc(-c2cc(-c3nnc4n3CCCCC4)c3ccccc3n2)cc1	-15%	-10%	nt	7%	1%	0
CC1=C2[C@H](/C=C(\C)C(=O)O)CC[C@@H](C)[C@H]2CC1	nt	-5%	nt	18µM*	nt	nt
C=CCn1c(SCC(=O)NCCOC)nnc1-c1cc2c(s1)CCC(CC)C2 (centres undefined)	?	18µM*	4	?	4%	-20
CCCCn1nnnc1SCC(=O)c1cc(Cl)ccc1OC	-1%	-26%	-2	5µM*	2%	64
O=C1C2C(C(=O)N1Cc1ccco1)C1C=CC2C12CC2 (centres undefined)	6%	-7%	10	13µM*	-1%	?
CCn1c(C)cc(=S)c2ccccc21	-10%	-5%	?	4µM*	-22%	-28
CN(C)/C=C/C1=CC(=O)CC(C)(C)C1	6%[9.22 µM]	nt	nt	8.9µM*	-1%	nt
COc1ccc(C(C)=O)cc1COC(=O)c1cc(C)nc2ccccc12	?	nt	nt	8.9µM*	0%	nt
COC(=O)c1ccc(Oc2nc3c(c(=O)n(C)c(=O)n3C)n2Cc2ccc(Cl)c(Cl)c2)cc1	nt	nt	-8	nt	nt	nt
CCOc1cccc2cc(-c3nc4sc5c(c4c(=O)[nH]3)CCC(C)C5)c(=O)oc12 (centres undefined)	8%[46 µM]	nt	nt	nt	nt	nt
CC(C)(C)OC(=O)N1CC=C2C(C#N)=C(N)C(C#N)(C#N)[C@H](c3cccnc3)[C@H]2C1	-7%	-13%	13	?	-1%	?
Cc1cc2nc(-c3ccc(SCC(=O)Nc4ccc5c(c4)OCCO5)nc3)[nH]c2cc1C	2%	?	1	?	11µM*	-18
O=C(OCC(=O)c1c[nH]c2ccccc12)c1ccc([N+](=O)[O-])s1	nt	nt	nt	0.71µM*	6%	nt
Cc1ccc(CNC(=O)c2cccc(Nc3nc4ccccc4n4nnnc34)c2)cc1	nt	nt	9	nt	nt	nt
Cc1ccc(C(=O)NCC(=O)NCC(=O)OCC(=O)c2ccc([N+](=O)[O-])cc2)cc1	14%	-14%	-1	1µM*	-3%	29
O=c1ccsn1Cc1ccccc1	7%	20µM*	11	?	3%	-8
SMILES	LMNA splice mod	HPGD inh	IMPase inh	ALDH1A1 block	Luc counter	PNC inhibitor
COc1ccc(/C=C(\C#N)C(=O)Nc2cc(S(=O)(=O)N3CCOCC3)ccc2N2CCCC2)cc1	6%	13µM*	nt	10µM*	4%	7
Cc1cc(C)cc(NS(=O)(=O)c2ccc3c(c2)CCCN3C(=O)C2CCC2)c1	-8%[46 µM]	nt	nt	nt	nt	nt
Cc1ccccc1N/N=C1\CCCNC1=O	-3%	22µM*	-4	10µM*	-8%	5
O=c1c2ccccc2nc(SCc2cc([N+](=O)[O-])cc3c2OCOC3)n1-c1ccccc1	4%	-2%	nt	7%	-3%	-92*
C=Cc1ccccn1	nt	-3%	nt	-12%	nt	nt
CC1=C(C)C(=O)C(CCCCC#CCCCC#CCO)=C(C)C1=O	?	?	0	14µM*	-2%	22
Cc1cnc2c(c1SCC(=O)NCc1ccccc1Cl)c(=O)n(C)c(=O)n2C	1%[46 µM]	nt	nt	nt	nt	nt
COC(=O)c1c(NC(=O)CSc2nc3ccccc3c(=O)n2-c2ccccc2)sc(C)c1C	1%	-19%	nt	22%	-1%	12
O=S(=O)(c1ccc2c(c1)OCCO2)N1CCC(O)(c2ccc(Cl)cc2)CC1	?	-12%	20	?	-2%	-125*
COc1ccc(C(=O)CCC(C)(C)[N+](=O)[O-])cc1OC	5%[46 µM]	nt	nt	8.9µM*	2%	nt
Cc1cccc2cc(C(c3nnnn3CC3CCCO3)N3CCCc4ccccc43)c(=O)[nH]c12 (centres undefined)	11%	-6%	5	1.1µM*	11%	11
O=C(Cn1ccc2ccccc2c1=O)NCCC(=O)NC1CCN(Cc2ccccc2)CC1	6%	-13%	6	-2%	0%	-86*
Cc1cc(C)c(N(C(=O)Cn2nnc3ccccc32)C(C(=O)NC(C)(C)C)c2ccsc2)c(C)c1 (centres undefined)	-1%	-5%	4	14%	3%	-7
O=C(NCc1ccco1)C1CC2CCC1C2 (centres undefined)	4%	16µM*	-9	-5%	2%	-10
CCc1ccccc1NC(=O)N1CC(C)Sc2ccccc21 (centres undefined)	-7%[46 µM]	nt	nt	nt	nt	nt
COc1cc(/C=C(\NC(C)=O)C(=O)Nc2ccc(NC(C)=O)cc2)ccc1OC(C)=O	-10%	-12%	nt	0.25µM*	0%	27
N#Cc1cc(Oc2cccnc2)c(Oc2cccnc2)cc1C#N	-16%	-5%	?	17%	-3%	-111*
